Results reported in PMC5540273 (PLoS ONE, 2017).

Experiments:
Conditions in all cases: concentration: 1 μM,replicates: in singlicate; n = 1
CDK8 = system: CDK8
CDK9 = system: CDK9
CDKL1 = system: CDKL1
CDKL2 = system: CDKL2
CDKL3 = system: CDKL3
CDKL5 = system: CDKL5
CHEK1 = system: CHEK1
CHEK2 = system: CHEK2
CIT = system: CIT
CLK1 = system: CLK1
CLK2 = system: CLK2
CLK3 = system: CLK3
CLK4 = system: CLK4
CSF1R-autoinhibited = system: CSF1R-autoinhibited
CSF1R = system: CSF1R
CSK = system: CSK
CSNK1A1L = system: CSNK1A1L
CSNK1A1 = system: CSNK1A1
CSNK1D = system: CSNK1D
CSNK1E = system: CSNK1E
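Further: KINOMEscan kinase panel screen.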

| Compound | %Inh (CDK8) | %Inh (CDK9) | %Inh (CDKL1) | %Inh (CDKL2) | %Inh (CDKL3) | %Inh (CDKL5) | %Inh (CHEK1) | %Inh (CHEK2) | %Inh (CIT) | %Inh (CLK1) | %Inh (CLK2) | %Inh (CLK3) | %Inh (CLK4) | %Inh (CSF1R-autoinhibited) | %Inh (CSF1R) | %Inh (CSK) | %Inh (CSNK1A1L) | %Inh (CSNK1A1) | %Inh (CSNK1D) | %Inh (CSNK1E) |
| --- | --- | --- | --- | --- | --- | --- | --- | --- | --- | --- | --- | --- | --- | --- | --- | --- | --- | --- | --- | --- |
| CS(=O)(=O)c1cccc(CNc2nc(Nc3ccc4c(c3)[C@@H]3C[C@@H]4CNC3=O)ncc2C(F)(F)F)c1 | 0% | 27% | 71% | 80% | 2% | 0% | 0% | 17% | 51% | 81% | 6% | 0% | 0% | 22% | 5% | 0% | 0% | 0% | 0% | 0% |
| CSc1nccc(-c2c(-c3ccc(F)cc3)ncn2CCCN2CCOCC2)n1.Cl [SB-217146] | 1% | 0% | 36% | 10% | 0% | 11% | 0% | 0% | 0% | 0% | 0% | 0% | 18% | 0% | 0% | 0% | 0% | 6% | 54% | 10% |
| O=C(Nc1cccc(Oc2ccc3nccn3n2)c1)Nc1cccc(C(F)(F)F)c1 | 90.9% | 0% | 0% | 62% | 0% | 4% | 0% | 0% | 99.9% | 31% | 0% | 0% | 0% | 0% | 99.8% | 12% | 3% | 0% | 2% | 11% |
| Cc1ccc(C(=O)Nc2ccc(Oc3ccc4nc(NC(=O)C5CC5)cn4c3)c(F)c2)c(=O)n1-c1ccccc1 | 87% | 0% | 41% | 99.6% | 0% | 0% | 0% | 0% | 36% | 0% | 5% | 2% | 0% | 0% | 100% | 24% | 0% | 29% | 0% | 0% |
| COC(=O)Nc1nc2cc(Oc3ccc(NC(=O)Nc4cc(C(F)(F)F)ccc4Cl)cc3)ccc2[nH]1.Cl [GW697465] | 86% | 0% | 14% | 81% | 0% | 0% | 0% | 41% | 97.9% | 34% | 0% | 13% | 43% | 47% | 99.6% | 0% | 9% | 0% | 69% | 39% |
| CC(C)S(=O)(=O)N1CCN(Cc2ccc3c(c2)nc(NC(=O)c2ccsc2)n3C[C@H](O)c2ccccc2)CC1 [GW635815] | 15% | 0% | 8% | 6% | 0% | 0% | 0% | 32% | 98.4% | 98.5% | 91.9% | 79% | 95.5% | 45% | 68% | 13% | 68% | 60% | 56% | 71% |
| O=C1NCCc2[nH]c(-c3ccncc3)cc21 | 19% | 97.9% | 5% | 7% | 2% | 29% | 0% | 31% | 99.7% | 99.5% | 94.8% | 32% | 94.6% | 0% | 5% | 10% | 73% | 95.7% | 96.6% | 98.1% |
| CS(=O)(=O)Nc1ccc(-c2ccnc3[nH]ccc23)cc1 [GSK993273] | 18% | 0% | 0% | 19% | 0% | 0% | 0% | 0% | 57% | 96.7% | 94.8% | 58% | 96.3% | 0% | 32% | 0% | 21% | 5% | 20% | 33% |
| O=C(Nc1n[nH]c2cc(-c3ccco3)ccc12)C1CC1 [SB-737447] | 0% | 11% | 29% | 86% | 0% | 0% | 0% | 16% | 1% | 28% | 22% | 19% | 0% | 0% | 0% | 10% | 0% | 18% | 0% | 0% |
| O=C(Nc1ccccc1)c1cccc(Oc2ccc3nccn3n2)c1 | 0% | 94.6% | 0% | 20% | 0% | 0% | 0% | 0% | 32% | 0% | 20% | 0% | 0% | 0% | 81% | 0% | 0% | 0% | 0% | 0% |
